# Experimental data published in PMC4336329 (PLoS ONE, 2015).
# Out of some 310,000 compounds screened, about 2,200 (0.71%) showed an effect of 50% or more. The effect is printed as a negative number. What follows is part of a selection rich in strong results, with near analogues and random picks from the rest.
# Biological target: human ether-à-go-go-related gene (hERG) potassium channel (human, UniProt Q12809)
# Assay: primary screen, population patch clamp on CHO cells stably expressing hERG; higher = less effect of the substance
# human ether-à-go-go-related gene (hERG) potassium channel, sequence (Q12809 whole entry, looked up): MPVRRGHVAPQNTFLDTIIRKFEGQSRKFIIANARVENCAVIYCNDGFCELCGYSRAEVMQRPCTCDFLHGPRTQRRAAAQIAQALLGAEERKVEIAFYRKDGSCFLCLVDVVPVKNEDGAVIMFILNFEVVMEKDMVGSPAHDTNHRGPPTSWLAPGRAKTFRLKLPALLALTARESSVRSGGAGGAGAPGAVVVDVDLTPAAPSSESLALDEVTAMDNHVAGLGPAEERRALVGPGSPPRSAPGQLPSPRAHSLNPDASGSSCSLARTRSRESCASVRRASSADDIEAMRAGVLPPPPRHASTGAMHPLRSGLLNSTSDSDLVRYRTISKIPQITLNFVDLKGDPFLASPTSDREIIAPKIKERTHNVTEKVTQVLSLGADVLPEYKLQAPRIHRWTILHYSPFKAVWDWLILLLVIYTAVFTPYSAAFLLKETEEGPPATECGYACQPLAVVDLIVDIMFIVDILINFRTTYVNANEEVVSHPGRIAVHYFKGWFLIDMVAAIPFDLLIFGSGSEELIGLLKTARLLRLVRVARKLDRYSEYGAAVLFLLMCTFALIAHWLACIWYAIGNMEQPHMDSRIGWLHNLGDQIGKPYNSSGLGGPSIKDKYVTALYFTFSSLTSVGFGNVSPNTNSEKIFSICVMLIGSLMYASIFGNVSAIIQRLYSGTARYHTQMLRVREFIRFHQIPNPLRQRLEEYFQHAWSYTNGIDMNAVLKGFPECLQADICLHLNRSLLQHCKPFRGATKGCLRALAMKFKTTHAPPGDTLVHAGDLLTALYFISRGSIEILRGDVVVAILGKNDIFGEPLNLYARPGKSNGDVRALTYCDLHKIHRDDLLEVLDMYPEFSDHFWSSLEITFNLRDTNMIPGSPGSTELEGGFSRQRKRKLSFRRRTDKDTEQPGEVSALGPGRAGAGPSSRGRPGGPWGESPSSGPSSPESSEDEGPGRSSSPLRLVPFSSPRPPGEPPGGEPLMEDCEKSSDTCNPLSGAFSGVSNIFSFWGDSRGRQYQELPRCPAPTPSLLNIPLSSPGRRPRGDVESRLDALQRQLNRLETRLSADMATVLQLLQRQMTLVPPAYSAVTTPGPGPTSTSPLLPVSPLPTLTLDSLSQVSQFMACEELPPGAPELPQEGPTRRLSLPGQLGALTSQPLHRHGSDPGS
row,SMILES,"hERG current change (%, negative = inhibition) at 1uM"
1,CCOc1ccc(C(=O)COC(C)=O)cc1,9.74%
2,CC1CCN(CCCCOc2ccc(Br)cc2)CC1,-30.4%
3,CCOC(=O)c1sc2ncnc(N3CCN(CC)CC3)c2c1C,-9.54%
4,CCC(c1nnnn1CS(=O)(=O)c1ccc(C)cc1)N1CCC(C(N)=O)CC1.Cl (stereo not drawn),-3.7%
5,Cc1ccc(NC(=O)CSc2nnc(-c3cccnc3)n2CCN2CCCCC2)cc1,-53.7%
6,O=C(/C=C/c1ccc(F)cc1)NCCCN1CCN(CCCNC(=O)/C=C/c2ccc(F)cc2)CC1,-72.5%
7,CCCCN(CCCNC(=O)c1ccc(CS(=O)(=O)c2c(Cl)cccc2Cl)o1)Cc1ccccc1,-30.5%
8,O=C1NC(=S)N(c2ccccc2)C(=O)/C1=C/c1ccco1,5.88%
9,COc1ccc(NC(=O)CCN2CCN(C/C=C/c3ccccc3)CC2)cc1,-37.8%
10,CCOC(=O)c1[nH]c(C)c(C(=O)N2CCN(c3ccccc3)CC2)c1C,-3.94%
11,COc1ccc(-c2cc3ccccc3n2CC(O)CN2CCCCC2)cc1.O=C(O)C(=O)O (stereo not drawn),-74.6%
12,COc1ccc(OC)c2c1nc1n2CCS1,4.74%
13,Cn1c(CCNC(=O)c2ccccc2F)nnc1SCc1nc2ccccc2c(=O)[nH]1,11.4%
14,CCOC(=O)c1sc2nc(C)nc(NCc3ccc(Cl)cc3)c2c1C,-89.6%
15,CCn1cc(C(=O)NCCCOC)c(=O)c2cc(S(=O)(=O)N(C)C3CCCCC3)ccc21,-2.67%
16,CCc1ccccc1OCCCCN1CCCC1.O=C(O)C(=O)O,-2.73%
17,O=C(NCc1ccc(F)cc1)C(=O)NCC1OCCN1C(=O)c1cccs1 (stereo not drawn),3.51%
18,COc1ccc(-n2c(SCC(=O)NCC3CCCO3)nc3n[nH]c(C)c3c2=N)cc1 (stereo not drawn),7.29%
19,O=C(CN1CCN(C/C=C/c2ccccc2)CC1)Nc1ccccc1C(=O)NC1CC1,-88.8%
20,Cc1ccc(C(=O)Nc2nc3nc(-c4ccccc4)cc(=O)n3[nH]2)cc1,14.5%
21,CCc1ccc(NC2=CC(=O)CC(c3ccco3)C2)cc1 (stereo not drawn),12.9%
22,N=c1c(C(=O)NCc2ccc(F)cc2)cc2c(=O)n3ccccc3nc2n1Cc1ccco1,-85%
23,CCCN(CC(=O)Nc1cc(C)on1)S(=O)(=O)c1cccc(C(F)(F)F)c1,11.3%

row,SMILES,"hERG current change (%, negative = inhibition) at 1uM"
1,COc1cc(O)c(C(CC(=O)N2CCCC(C)C2)c2ccc3c(c2)OCO3)c(OC)c1 (stereo not drawn),14.5%
2,COCCNc1nc(SCC(=O)N2CCN(c3ccccc3OC)CC2)nc2ccccc12,-92.9%
3,CN(C)CCCN(C(=O)c1ccco1)c1nc2ccc(Cl)cc2s1.Cl,-14.7%
4,COc1ccc(OCc2n(CC(=O)OC3CC(C)CCC3C(C)C)c3ccccc3[n+]2C)cc1.[Cl-] (stereo not drawn),-45.5%
5,OCCC1CN(CCCn2cccn2)CCN1Cc1ccccc1 (stereo not drawn),8.59%
6,Cc1cc(C)cc(-n2ncc3c2CCCC3NC(=O)c2csnn2)c1 (stereo not drawn),-84%
7,O=C(Nc1ccc(C(=O)O)cc1)/C(=C\c1ccc2c(c1)OCO2)NC(=O)c1ccco1,19.4%
8,O=S(=O)(NCCN1CCCC1)c1ccc(Br)cc1,3.89%
9,O=C(C1CC(=O)N(c2ccc(F)cc2)C1)N1CCN(c2ccccc2)CC1 (stereo not drawn),-13.6%
10,COc1ccc2c(CCNC(=O)c3ccc([N+](=O)[O-])cc3)c[nH]c2c1,12.8%
11,C=CCNc1cccc(Br)c1,12.5%
12,Cc1cc(C(=O)CN2CCN(CC(=O)Nc3cccc(F)c3)CC2)c(C)n1C1CC1,-7.82%
13,CCN(CC(=O)Nc1c(C(=O)OC)[nH]c2ccccc12)c1ccc2c(c1)OCO2,12.1%
14,Cc1ccc(S(=O)(=O)NCC2CCC(C(=O)N3CCN(C)CC3)CC2)cc1 (stereo not drawn),22.1%
15,Cc1cc(C(=O)N2CCN(c3ccc([N+](=O)[O-])cc3)CC2)c(C)o1,-35.1%
16,OCC1(Cc2ccccc2)CCCN(Cc2cnn(-c3ccccc3)c2)C1 (stereo not drawn),-27.4%
17,CC1CCN(CCCNC(=O)CCc2nnc3n(CCc4ccccc4)c(=O)c4ccccc4n23)CC1,-52.4%
18,CN(C(=O)c1ccc(Cl)cc1)C1=CCCCC1CCC#N (stereo not drawn),0.644%
19,CCCCn1c(=O)c(C(=O)c2ccccc2)nc2ccccc21,5.56%
20,CCOC(=O)c1c(C)nc2ncccn12,2.38%
21,CC(C)N(C)C1CCN(C(=O)Nc2ccc(Cl)c(Cl)c2)CC1,-19.5%
22,COc1ccc(C(=O)N2CCN(CCc3ccccn3)CC2)cc1.Cl,-66.6%
